Abeta yeast res: A-beta toxicity reversal in yeast; 0.063% of 410,000 active; Potency, µM (doses to about 46.1 µM), most hits filed as activators; yeast expressing A-beta42, growth rescue, OD600, 48 h; response scale: 0% DMSO, 100% iron-clioquinol control; AID 1347071; note: nearly all actives have a fitted effect of over 55% in size
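Growth rescue measured by 600 nm absorbance after 48 h yeast culture at 30 C with compound. Values normalized between DMSO and an equimolar ferric chloride plus clioquinol control.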
FUS yeast rescue: FUS proteinopathy suppression in yeast. S. cerevisiae FUS-expressing, growth rescue, OD600, 24 h. Potency, µM (series often up to 76.6 µM), hits mostly activators. 0.24% of 390,000 active. AID 1347120; note: nearly all actives have a fitted effect of over 55% in size
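Quantitative HTS measuring growth restoration of FUS-toxic yeast. Galactose-induced cells (OD 0.005) were exposed 24hr at 30C to compounds at several concentrations, then absorbance at 600 nm was recorded.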
Mito fusion act: mitochondrial division inhibition or fusion activation | Potency, µM (doses to about 46.1 µM), hits mostly activators | 0.23% of 320,000 active | S. cerevisiae fusion-defective mutant growth rescue, CellTiterGlo 48 h; note: nearly all actives have a fitted effect of over 45% in size
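Read-out: ATP-based luminescence (CellTiterGlo, 10 min ambient) reporting growth of fusion-defective ts yeast after 48 hours at 37C on glycerol/ethanol YPEG medium in the presence of compound.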
aSyn rescue: alpha-synuclein toxicity inhibition in yeast; Yeast expressing alpha-synuclein, growth rescue, BacTiter-Glo, 24 h; Potency, µM (series often up to 46.1 µM), hits mostly activators; 0.14% of 370,000 active; AID 652106; note: nearly all actives have a fitted effect of over 65% in size
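Readout is rescue of growth in alpha-synuclein-expressing yeast, so inhibitors of toxicity appear as activators. Growth after 24 hr at 30 deg C in galactose medium is quantified by luminescence.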
ERG Ets-DNA blk: blocks human ERG Ets domain binding to DNA; P11308; fluorescence polarization, His-ERG Ets domain / labelled DNA; Potency, µM (top dose mostly 76.9 µM), actives largely listed as inhibitors; 0.028% of 370,000 active; AID 624246; active = well fitted inhibition curve with a large enough effect in the polarisation, with a control signal flat; inconclusive = small, poorly fitted or top-dose-only effect, or effect the other way, or a change in a side signal; inactive = no such curve, though single readings can be large or run the other way; the % refers to the polarisation;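 note: polarization taken with two DNA probes labelled with fluorescein and Texas red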
Target sequence (P11308 whole entry, looked up, the tested form may be a part): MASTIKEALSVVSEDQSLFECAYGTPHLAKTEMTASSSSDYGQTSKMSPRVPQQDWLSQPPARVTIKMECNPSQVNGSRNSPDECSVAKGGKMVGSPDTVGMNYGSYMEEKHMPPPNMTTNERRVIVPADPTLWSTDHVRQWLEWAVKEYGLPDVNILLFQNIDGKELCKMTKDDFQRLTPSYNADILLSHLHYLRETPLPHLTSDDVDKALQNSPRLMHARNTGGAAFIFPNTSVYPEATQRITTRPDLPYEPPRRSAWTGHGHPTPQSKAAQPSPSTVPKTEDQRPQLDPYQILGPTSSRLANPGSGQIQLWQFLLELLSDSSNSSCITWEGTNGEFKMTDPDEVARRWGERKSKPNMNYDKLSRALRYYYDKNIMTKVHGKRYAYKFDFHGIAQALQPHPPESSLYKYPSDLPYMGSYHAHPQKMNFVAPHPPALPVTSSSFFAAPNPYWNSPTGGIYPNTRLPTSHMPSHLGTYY
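His-tagged ERG Ets domain (1 uM in the protein solution; 300mM KCl, 50mM Tris-HCl, 1mM EDTA, 1mM DTT, pH 7.5) received compound, then a probe mix of 5 nM fluorescein-DNA and 100nM Texas-615-DNA. Fluorescence polarization was read for both dyes.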
TDP43 rescue: inhibitors of TDP-43 toxicity in yeast. TDP-43 expressing yeast growth rescue, BacTiter-Glo, 24 h. Potency, µM (doses to about 46.1 µM), actives largely listed as activators. 1.8% of 410,000 active. AID 652104; note: nearly all actives have a fitted effect of over 50% in size
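Cell-based yeast growth screen: TDP-43 expression induced in galactose, inoculum OD600=0.02 after raffinose pregrowth to mid-log. Read-out BacTiter-Glo luminescence at 24 hr, 30 deg C; inhibition of toxicity seen as signal increase.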
A number is an active result. The list is not random: actives were taken first. Their share in the collection is about 2.2%. Unless noted, calls come from the whole dose curve; as a rule, active = well fitted curve in the direction sought with a large enough effect; inconclusive = small, poorly fitted or top-dose-only effect, or another doubt; inactive = no such curve, though single readings can be large; an effect the other way counts as inactive or inconclusive.

What do the screens show for `Cn1ccc2c(-c3cncc4ccccc34)cc3c(c21)C1CCC3O1` (configuration not stated)?
Abeta yeast res: inactive; FUS yeast rescue: inactive; aSyn rescue: inactive; TDP43 rescue: inactive

How did O=C(CSc1nnc(COc2ccc(Cl)cc2Cl)o1)Nc1ccccn1 do in these assays?
Abeta yeast res: inactive; FUS yeast rescue: inactive; Mito fusion act: inactive; aSyn rescue: inactive; ERG Ets-DNA blk: inactive; TDP43 rescue: inactive

How did COc1ccc(S(=O)(=O)N(CC(=O)NCCSc2ccccc2)c2ccc(C)cc2)cc1 do in these assays?
Abeta yeast res: inactive; FUS yeast rescue: inactive; ERG Ets-DNA blk: inactive; TDP43 rescue: inactive

How did COc1ccc(NC(=O)CSC2=Nc3ccccc3C3=NC(CC(=O)NCc4ccco4)C(=O)N23)cc1 (configuration not stated) do in these assays?
Abeta yeast res: inactive; FUS yeast rescue: inactive; ERG Ets-DNA blk: inactive; TDP43 rescue: inactive

What do the screens show for `Cc1coc2c(C)c3oc(=O)c(CCC(=O)N[C@H](C(=O)O)C(C)C)c(C)c3cc12`?
Abeta yeast res: inactive; FUS yeast rescue: inactive; aSyn rescue: inactive; TDP43 rescue: inactive

How did O=c1cc(-c2c(O)c3ccccc3n(Cc3ccccc3)c2=O)[nH][nH]1 do in these assays?
Abeta yeast res: inactive; FUS yeast rescue: inconclusive; Mito fusion act: inactive; aSyn rescue: inactive; ERG Ets-DNA blk: inactive; TDP43 rescue: inactive

What do the screens show for `Clc1cccc(-n2ncc3c(NC4CCCCCC4)ncnc32)c1`?
Abeta yeast res: inactive; FUS yeast rescue: inactive; ERG Ets-DNA blk: inactive; TDP43 rescue: 35µM

How did CCOc1cccc(-c2cc(C(=O)N3N=C(C)CC3(O)C(F)F)c3ccccc3n2)c1 (configuration not stated) do in these assays?
Abeta yeast res: inactive; FUS yeast rescue: inactive; Mito fusion act: inactive; aSyn rescue: inactive; ERG Ets-DNA blk: inactive; TDP43 rescue: 18µM

Results for C=CCN1C(=O)/C(=C/c2ccc(O)c(OC)c2)S/C1=N/c1nccs1 ?
Abeta yeast res: inactive; Mito fusion act: inconclusive; aSyn rescue: inactive; TDP43 rescue: 22µM

How did C=C1CC2(CC(c3ccccc3)OC(c3ccccc3)C2)OC1=O (configuration not stated) do in these assays?
Abeta yeast res: inactive; aSyn rescue: inactive; TDP43 rescue: 10µM

What do the screens show for `Cc1cc(C)cc(NC(=O)CSc2nnc(-c3ccccc3)n2N)c1`?
Abeta yeast res: inactive; FUS yeast rescue: inactive; Mito fusion act: 0.63µM; aSyn rescue: inactive; ERG Ets-DNA blk: inactive; TDP43 rescue: inactive

What do the screens show for `CN(C(=O)c1cccc(Nc2ccc(-c3ccc4c(c3)OCCO4)nn2)c1)C1CCCCC1`?
Abeta yeast res: inactive; FUS yeast rescue: 25µM; Mito fusion act: inconclusive; aSyn rescue: inactive; ERG Ets-DNA blk: inactive; TDP43 rescue: inactive

What do the screens show for `COc1ccc([N+](=O)[O-])cc1NCc1cccc([N+](=O)[O-])c1`?
Abeta yeast res: inactive; FUS yeast rescue: inactive; Mito fusion act: inconclusive; aSyn rescue: inactive; ERG Ets-DNA blk: inactive; TDP43 rescue: 11.2µM

Results for COc1ccc(OCC(=O)Nc2ccccc2N2CCN(C)CC2)cc1 ?
Abeta yeast res: inactive; FUS yeast rescue: inactive; Mito fusion act: inactive; aSyn rescue: inactive; ERG Ets-DNA blk: inactive; TDP43 rescue: inactive

Results for CC(=O)NCCC(=O)N1CCc2c([nH]c3ccccc23)C1c1cccc(Cl)c1 (configuration not stated) ?
Abeta yeast res: inactive; FUS yeast rescue: inactive; Mito fusion act: inactive; aSyn rescue: inactive; ERG Ets-DNA blk: inactive; TDP43 rescue: inactive

Results for OC(c1cccc(Cl)c1)c1nc(-c2ccc(Cl)cc2)cs1 (configuration not stated) ?
Abeta yeast res: inactive; FUS yeast rescue: inactive; aSyn rescue: inactive; TDP43 rescue: inactive

What do the screens show for `COCc1cc(C)nc2sc(C(=O)N3CCCCC3)c(N)c12`?
Abeta yeast res: inactive; FUS yeast rescue: inactive; Mito fusion act: inactive; aSyn rescue: inactive; ERG Ets-DNA blk: inactive; TDP43 rescue: inactive

How did Cc1[nH]c2ccccc2c1C(=O)CCl do in these assays?
Abeta yeast res: inactive; FUS yeast rescue: inactive; Mito fusion act: inactive; aSyn rescue: inactive; ERG Ets-DNA blk: inactive; TDP43 rescue: 15.8µM

How did Cc1nc(C(=O)Nc2cccc(Cl)c2)nn1-c1cc(OC(C)C)c(Cl)cc1Cl do in these assays?
Abeta yeast res: inactive; FUS yeast rescue: 32µM; Mito fusion act: inactive; aSyn rescue: inactive; ERG Ets-DNA blk: inactive; TDP43 rescue: inactive

How did CCC1C/C(=C\c2cc(OC)c(OC)cc2OC)C(=O)/C(=C/c2cc(OC)c(OC)cc2OC)C1 (configuration not stated) do in these assays?
Abeta yeast res: inactive; FUS yeast rescue: inconclusive; Mito fusion act: inactive; aSyn rescue: inactive; ERG Ets-DNA blk: inactive; TDP43 rescue: inactive

How did CCN(CC)C(=S)SCC(=O)Nc1ccc(F)cc1 do in these assays?
Abeta yeast res: inactive; FUS yeast rescue: inactive; Mito fusion act: inactive; aSyn rescue: inactive; ERG Ets-DNA blk: inactive; TDP43 rescue: 14.1µM

How did Cc1nc2scc(-c3ccc(Cl)cc3)c2c(=O)n1N do in these assays?
Abeta yeast res: inactive; FUS yeast rescue: inactive; Mito fusion act: inactive; aSyn rescue: inactive; ERG Ets-DNA blk: inactive; TDP43 rescue: inactive

How did Cc1ccccc1NC(=O)OCCN1CCCC12CCC(c1ccccc1)CC2 (configuration not stated) do in these assays?
FUS yeast rescue: inactive

Results for CCCCOc1ccc(C(=O)NC2CCCCN(Cc3ccccc3C)C2=O)cc1 (configuration not stated) ?
FUS yeast rescue: inactive

What do the screens show for `O=C(CCc1nc(-c2ccccc2)c(-c2ccccc2)o1)OCc1ccc(Cl)cc1`?
Abeta yeast res: inactive; FUS yeast rescue: inactive; Mito fusion act: inactive; aSyn rescue: inactive; ERG Ets-DNA blk: inactive; TDP43 rescue: inactive

How did O=C1NC2(CCc3ccccc3C2)C(=O)N1CCOc1cccc(Cl)c1 (configuration not stated) do in these assays?
Abeta yeast res: inconclusive; FUS yeast rescue: inactive; Mito fusion act: inactive; aSyn rescue: inactive; ERG Ets-DNA blk: inactive; TDP43 rescue: 20µM

How did CC1(Cc2ccccc2OC(F)(F)F)C(=O)Nc2c(Cl)ccc(Cl)c21 (configuration not stated) do in these assays?
Abeta yeast res: inactive; FUS yeast rescue: inactive; aSyn rescue: inconclusive; TDP43 rescue: inactive

Results for COC(=O)c1sccc1NC(=O)Nc1ccccc1C ?
Abeta yeast res: inactive; FUS yeast rescue: inactive; Mito fusion act: inactive; aSyn rescue: inactive; ERG Ets-DNA blk: inactive; TDP43 rescue: 11µM

How did Cc1ccccc1CCNC(=O)c1cc(C2CC2)nc2c1cnn2C(C)C do in these assays?
Abeta yeast res: inactive; FUS yeast rescue: inactive; Mito fusion act: inconclusive; aSyn rescue: inactive; ERG Ets-DNA blk: inactive; TDP43 rescue: 35µM

Screens from PubChem.
